# Records with an inconclusive call do not appear. A call without a number means that no potency is given here. Calls of active or inactive are those of the source. Unless noted, calls come from the whole dose curve; as a rule, active = well fitted curve in the direction sought with a large enough effect; inconclusive = small, poorly fitted or top-dose-only effect, or another doubt; inactive = no such curve, though single readings can be large; an effect the other way counts as inactive or inconclusive.
# What was measured:
# [1] = target: Luciferin 4-monooxygenase (Photinus pyralis) (UniProt P08659); assay: Biochemical firefly luciferase enzyme assay for NPC (AID 624030);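 note: purified P. pyralis luciferase at 10 nM with luciferin and ATP substrate; nearly all actives have a fitted effect of over 70% in size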
# Summary of the method: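 Purified P. pyralis luciferase at 10 nM in 50 mM Tris Acetate (final), luminescence read within 5 minutes of enzyme addition to compounds. Activity normalised to PTC124 versus DMSO; concentration-response curves classed by r2, magnitude and activity.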
# [2] = S16 Schwann cell PMP22 intronic element firefly luciferase assay (AID 624032); note: nearly all actives have a fitted effect of over 30% in size
# Summary of the method: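 Rat S16 Schwann cells stably carrying firefly luciferase driven by a PMP22 intronic element, in 10% FBS, treated 24 h at 37 C. ONE-Glo luminescence normalized to PTC124 control and DMSO (0%); curves classed by r2, magnitude and activity.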
# [3] = S16 Schwann cell PMP22 intronic element beta-lactamase assay (AID 624044; calls by dose curve; note: nearly all actives have a fitted effect of over 15% in size)
# Summary of the method: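 Beta-lactamase reporter under a PMP22 intronic regulatory element in stable S16 rat Schwann cells; 24 h compound exposure. 460 nm blue signal normalized between DMSO (0%) and potassium clavulanate, with 535 nm FRET tracking viability; curves classed by r2 and response.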
# 3D7 = assay: qHTS profiling for inhibitors of Plasmodium falciparum proliferation (AID 504749); note: nearly all actives have a fitted effect of over 60% in size; note: potency is the fitted concentration of half-maximal effect; conditions: P. falciparum in erythrocytes, SYBR Green DNA, 72 h; series mostly up to 28.7 µM
# Summary of the method: (§1)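 SYBR Green fluorescence (ex 485 nm, em 535 nm) reports parasite DNA after 72 h compound exposure of infected red cells at 0.3% parasitemia, 2.5% hematocrit; signal normalized to 0.29 uM artemisinin and vehicle wells.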
# 7G8 = assay: as above; conditions: P. falciparum in erythrocytes, SYBR Green DNA, 72 h; series mostly up to 28.7 µM
# Summary of the method: as §1
# AA1029 = assay: as above; conditions: P. falciparum in erythrocytes, SYBR Green DNA, 72 h; series mostly up to 28.7 µM
# Summary of the method: as §1
# CP192 = assay: as above; conditions: P. falciparum in erythrocytes, SYBR Green DNA, 72 h; series mostly up to 28.7 µM
# Summary of the method: as §1
# CP194 = assay: as above; conditions: P. falciparum in erythrocytes, SYBR Green DNA, 72 h; series mostly up to 28.7 µM
# Summary of the method: as §1
# CP203 = assay: as above; conditions: P. falciparum in erythrocytes, SYBR Green DNA, 72 h; series mostly up to 28.7 µM
# Summary of the method: as §1
# CP247 = assay: as above; conditions: P. falciparum in erythrocytes, SYBR Green DNA, 72 h; series mostly up to 28.7 µM
# Summary of the method: as §1
# CP260 = assay: as above; conditions: P. falciparum in erythrocytes, SYBR Green DNA, 72 h; series mostly up to 28.7 µM
# Summary of the method: as §1
# CP286 = assay: as above; conditions: P. falciparum in erythrocytes, SYBR Green DNA, 72 h; series mostly up to 28.7 µM
# Summary of the method: as §1
# CP335 = assay: as above; conditions: P. falciparum in erythrocytes, SYBR Green DNA, 72 h; series mostly up to 28.7 µM
# Summary of the method: as §1
# DFO2036 = assay: as above; conditions: P. falciparum in erythrocytes, SYBR Green DNA, 72 h; series mostly up to 28.7 µM
# Summary of the method: as §1
# DIV14 = assay: as above; conditions: P. falciparum in erythrocytes, SYBR Green DNA, 72 h; series mostly up to 28.7 µM
# Summary of the method: as §1
# Dd2 = assay: as above; conditions: P. falciparum in erythrocytes, SYBR Green DNA, 72 h; series mostly up to 28.7 µM
# Summary of the method: as §1
# ICS = assay: as above; conditions: P. falciparum in erythrocytes, SYBR Green DNA, 72 h; series mostly up to 28.7 µM
# Summary of the method: as §1
# N140 = assay: as above; conditions: P. falciparum in erythrocytes, SYBR Green DNA, 72 h; series mostly up to 28.7 µM
# Summary of the method: as §1
# PC49 = assay: as above; conditions: P. falciparum in erythrocytes, SYBR Green DNA, 72 h; series mostly up to 28.7 µM
# Summary of the method: as §1
# TAB165 = assay: as above; conditions: P. falciparum in erythrocytes, SYBR Green DNA, 72 h; series mostly up to 28.7 µM
# Summary of the method: as §1
# Sequence of Luciferin 4-monooxygenase (Photinus pyralis) (P08659 whole entry, looked up): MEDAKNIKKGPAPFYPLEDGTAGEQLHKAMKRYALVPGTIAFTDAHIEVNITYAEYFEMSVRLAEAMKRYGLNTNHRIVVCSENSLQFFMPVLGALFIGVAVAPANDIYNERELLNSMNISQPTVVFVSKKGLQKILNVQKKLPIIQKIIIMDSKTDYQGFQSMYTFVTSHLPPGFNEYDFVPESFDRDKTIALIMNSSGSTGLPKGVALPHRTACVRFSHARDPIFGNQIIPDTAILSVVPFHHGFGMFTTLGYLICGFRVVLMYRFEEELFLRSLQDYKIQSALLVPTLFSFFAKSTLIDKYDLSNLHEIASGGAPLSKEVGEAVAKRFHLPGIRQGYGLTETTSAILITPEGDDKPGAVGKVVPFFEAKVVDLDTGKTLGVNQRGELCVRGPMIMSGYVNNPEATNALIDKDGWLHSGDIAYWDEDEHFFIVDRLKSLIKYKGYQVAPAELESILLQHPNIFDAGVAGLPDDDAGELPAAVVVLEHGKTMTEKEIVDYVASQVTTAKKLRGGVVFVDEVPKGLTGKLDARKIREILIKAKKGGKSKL
Compound,outcome [1],Potency [2],outcome [3],Potency (3D7),Potency (7G8),Potency (AA1029),Potency (CP192),Potency (CP194),Potency (CP203),Potency (CP247),Potency (CP260),Potency (CP286),Potency (CP335),Potency (DFO2036),Potency (DIV14),Potency (Dd2),Potency (ICS),Potency (N140),Potency (PC49),Potency (TAB165)
COc1cccc2c1C(=O)c1c(O)c3c(c(O)c1C2=O)C[C@](O)(C(=O)CO)C[C@@H]3O[C@H]1C[C@H](N)[C@@H](O)[C@H](C)O1,inactive,inactive,inactive,inactive,inactive,inactive,inactive,inactive,inactive,inactive,inactive,inactive,inactive,inactive,inactive,inactive,inactive,inactive,inactive,inactive
CC(C)(C)c1ccc(CN2CCN([C@H](c3ccccc3)c3ccc(Cl)cc3)CC2)cc1,inactive,inactive,inactive,6.31 µM (active),3.55 µM (active),8.91 µM (active),,,,,7.08 µM (active),4.47 µM (active),3.38 µM (active),,15.1 µM (active),8.91 µM (active),2.51 µM (active),7.08 µM (active),,7.94 µM (active)
O=C(O)[C@@H](O)[C@@H](O)[C@H](O)C(=O)CO,inactive,inactive,inactive,inactive,inactive,inactive,inactive,inactive,inactive,inactive,inactive,inactive,inactive,inactive,inactive,inactive,inactive,inactive,inactive,inactive
C[C@H](CCC(=O)O)[C@H]1CC[C@@H]2[C@H]3[C@@H](C[C@@H](O)[C@]21C)[C@]1(C)CC[C@H](O)C[C@@H]1C[C@@H]3O,inactive,inactive,inactive,inactive,inactive,inactive,inactive,inactive,inactive,inactive,inactive,inactive,inactive,inactive,inactive,inactive,inactive,inactive,inactive,inactive
CC1(C)S[C@@H]2[C@H](NC(=O)Cc3ccccc3)C(=O)N2[C@@H]1C(=O)O,inactive,inactive,inactive,inactive,inactive,inactive,inactive,inactive,inactive,inactive,inactive,inactive,inactive,inactive,inactive,inactive,inactive,inactive,inactive,inactive

# Reference: PubChem BioAssay (NCATS)
